Assay results taken from PubChem BioAssay.
Calls of active or inactive are those of the source.

Experiments:
[1] = compound effects on lung adenocarcinoma cell viability – A549, calcein-AM fluorescence, 48 h, basal, profiling panel (AID 1162); conditions: higher = more signal
[2] = compound effects on differentiated 3T3-L1 adipocyte viability – cell-based, 3T3-L1 adipocytes, calcein-AM fluorescence, 48 h, basal, profiling panel (AID 1163); conditions: 3T3-L1 adipocytes viability, higher = more signal
[3] = compound effects on hepatocellular carcinoma cell viability – HepG2, calcein-AM fluorescence, 48 h, basal, profiling panel (AID 1164); conditions: higher = more signal
[4] = compound effects on multiple myeloma cell viability – MM1S, calcein-AM fluorescence, 48 h, basal, profiling panel (AID 1165); conditions: higher = more signal
[5] = calcein-AM signal in unstimulated myeloma cells – cell-based, calcein-AM fluorescence, 48 h, PK04 Diversity Set, profiling panel (AID 1166); conditions: RPMI8226 myeloma viability, higher = more signal;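 further: cells grown under basal conditions without added stimulus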
[6] = JC-1 mitochondrial signal, unstimulated HepG2 cells – cell-based, JC-1 fluorescence, 24 h, 100 nL compound, profiling panel (AID 1167); conditions: HepG2 mitochondrial potential, higher = more signal
[7] = JC-1 mitochondrial signal, unstimulated adipocytes – cell-based, JC-1 fluorescence, 3T3-L1 adipocytes, 24 h, 100 nL compound, profiling panel (AID 1168); conditions: JC-1 mitochondrial fluorescence, higher = more signal, called active from +8 up or from −8 down
[8] = JC-1 mitochondrial signal, unstimulated myeloma cells – cell-based, JC-1 fluorescence, RPMI8226, 24 h, 100 nL compound, profiling panel (AID 1169); conditions: JC-1 mitochondrial potential fluorescence, higher = more signal
[9] = JC-1 mitochondrial signal, unstimulated MM1S myeloma – cell-based, JC-1 fluorescence, 24 h, 100 nL compound, profiling panel (AID 1170); conditions: MM1S mitochondrial potential, higher = more signal
[10] = resazurin metabolic signal in A549 cells – cell-based, resazurin fluorescence, 24 h, PK04 Diversity Set, profiling panel (AID 1171); conditions: A549 viability, higher = more signal, called active from +8 up or from −8 down
Further: test concentration not given here.

| Structure (SMILES) | z-score [1] | z-score [2] | z-score [3] | z-score [4] | z-score [5] | z-score [6] | z-score [7] | z-score [8] | z-score [9] | z-score [10] |
| --- | --- | --- | --- | --- | --- | --- | --- | --- | --- | --- |
| [N-]=[N+]=Nc1ccccc1C[C@@]1(C(=O)O)N=C(c2ccc(OCCCO)cc2)O[C@@H]1c1ccccc1 | -0.0649 | -0.532 | -0.222 | -1.78 | -1.26 | -1.65 | -0.0754 (inactive) | 0.00697 | -0.187 | 0.293 (inactive) |
| CCN(CC)c1ccc(N2CC=CC34O[C@@H]5/C=C\CCC(C)OC(=O)C5[C@H]3C(=O)N(CCO)[C@@H]4C2=O)cc1 (stereo not given in full) | 0.17 | 0.879 | 0.498 | -0.379 | -0.597 | 0.178 | -0.905 (inactive) | -0.22 | 1.83 | -0.857 (inactive) |
| O=C1c2ccccc2[C@](Cc2ccccc2I)(C(=O)NCCN2CCOCC2)[C@H](c2ccc(CO)cc2)N1Cc1ccccc1 | -0.0426 | 0.193 | 1.14 | 0.211 | -0.347 | 0.642 | 0.421 (inactive) | 0.231 | -0.462 | 0.0188 (inactive) |
| CCOC(=O)C1=CC[C@@H](c2ccccc2C(F)(F)F)N(S(=O)(=O)c2ccc(C)cc2)C1 | -0.82 | 0.605 | 1.31 | -0.925 | -1.28 | 2.51 | 0.0742 (inactive) | -0.226 | -0.435 | -1.27 (inactive) |
| COCCCNC(=O)[C@@]1(Sc2ccc(C)cc2)CC(=O)N(Cc2cc(C(F)(F)F)cc(C(F)(F)F)c2)[C@@H]1c1ccc(CO)cc1 | 0.285 | -0.515 | 0.584 | 1.35 | 1.42 | 0.967 | 0.895 (inactive) | 0.786 | -0.422 | -1.07 (inactive) |
| C[C@]1(C(=O)NC2CC2)c2ccccc2C(=O)N(Cc2ccc(OC(F)(F)F)cc2)[C@H]1c1ccc(CO)cc1 | -0.176 | -0.138 | 0.415 | -0.105 | 0.142 | 2.32 | -0.116 (inactive) | 0.917 | -0.316 | 0.306 (inactive) |
| C=C[C@@H](C)[C@H](OC(=O)Nc1ccc(SC)cc1)c1ccc(OCCO)cc1 | -0.848 | 0.54 | 0.0237 | 0.191 | 0.794 | -0.692 | 0.396 (inactive) | 0.917 | -1.13 | -0.0363 (inactive) |
| CN(C)C(=O)[C@]1(CCC(=O)OC(C)(C)C)N=C(c2ccc(OCCCO)cc2)O[C@@H]1c1ccccc1 | 1.13 | -0.0645 | 0.41 | 0.387 | -0.014 | 0.101 | 0.756 (inactive) | -0.368 | 0.211 | 0.534 (inactive) |
| COC(=O)[C@@]1(Cc2ccccc2)[C@H]2c3cc(C(=O)N4CCCC4)[nH]c3C[C@H]2CN1C(=O)c1ccccc1 | -1.12 | 0.904 | -0.585 | 0.277 | -1.17 | 0.288 | -1.17 (inactive) | -0.786 | -0.28 | 0.412 (inactive) |
| COC(=O)C(CC#Cc1ccc2c(c1)[C@]1(C(=O)N2)[C@H](C(=O)O)[C@H]2C(=O)O[C@H](c3ccccc3)[C@H](c3ccccc3)N2[C@@H]1c1ccccc1OCCO)C(=O)OC | -0.045 | -0.182 | -0.219 | -3.26 | -4.09 | -2.93 | -0.236 (inactive) | -0.441 | -1.98 | -0.327 (inactive) |
| COCCCNC(=O)[C@@]1(Sc2ccc(C)cc2)CC(=O)N(C2Cc3ccccc3C2)[C@@H]1c1ccc(CO)cc1I | -0.126 | -0.175 | -0.65 | -2.45 | -2.27 | -0.188 | -0.0568 (inactive) | -0.294 | -1.34 | -0.3 (inactive) |
| CCOC(=O)C[C@H]1[C@H](OC(=O)c2ccc(C(=O)c3ccccc3)cc2)[C@@H](NC(=O)c2ccc3ccccc3c2)c2cc(OCCCO)ccc2N1C(=O)c1ccccc1 | -0.0566 | 0.202 | -0.458 | 0.0736 | -0.602 | -0.245 | -1.1 (inactive) | 0.314 | 0.184 | -0.412 (inactive) |
| NC(N)=NCc1cn(CCc2c[nH]c3ccccc23)nn1 | -0.609 | -0.596 | -0.173 | -0.613 | -0.286 | -1.09 | -1.04 (inactive) | -0.588 | -0.77 | -0.975 (inactive) |
| C=CC[C@]12N=C(c3ccc(OCCCO)cc3)O[C@H]1c1ccccc1N(C)C2=O | -1.3 | 0.614 | -0.593 | -1.14 | -3.83 | 0.422 | -0.427 (inactive) | -1.17 | 0.203 | -1.12 (inactive) |
| O=C1OCC=C[C@H]2OC34C=CCN(c5ccc(Cl)cc5)C(=O)[C@H]3N(CCCCCO)C(=O)[C@@H]4[C@@H]12 (stereo not given in full) | -0.746 | 0.699 | -0.231 | 0.733 | 0.707 | -0.26 | 0.37 (inactive) | 0.536 | 1.35 | -0.283 (inactive) |
| NC(=O)N1C(=O)C2C(C1=O)C1C=C(c3ccc(CO)cc3)C2C(C2CC2)N1Cc1sc2ccccc2c1Cl (stereo not given) | 0.965 | 0.21 | 0.197 | -3.27 | -3.61 | 0.159 | 0.189 (inactive) | -0.65 | -0.311 | -0.207 (inactive) |
| CN(C)CCCNC(=O)[C@@]1(c2ccc([N+](=O)[O-])cc2)CC(=O)N(CC23CC4CC(CC(C4)C2)C3)[C@@H]1c1ccc(CO)cc1 | -3.74 | 0.0309 | -5.05 | -3.8 | -4.03 | -1.58 | 0.303 (inactive) | -1.04 | -2.33 | -4.78 (inactive) |
| NCCCCCCNC(=O)[C@@H]1C[C@@H]2C(=O)N3CCC[C@H]3C(=O)N2[C@@H]1c1ccc(O)cc1 | -0.428 | 0.548 | 0.442 | -0.0269 | -0.292 | -0.0719 | -0.202 (inactive) | 0.0552 | 0.0553 | -0.578 (inactive) |
| COC(=O)[C@@]1(Cc2ccccc2)[C@H]2c3cc(C(=O)N4CCCC4)n(Cc4cc(F)cc5c4OCOC5)c3C[C@H]2CN1C(=O)c1ccccc1 | -0.927 | -0.888 | 0.162 | 0.464 | -0.0133 | 3.48 | 0.0248 (inactive) | -0.0359 | -0.977 | -0.522 (inactive) |
| COc1ccc(C(O)C2C=CC3C(=O)N(Cc4ccccc4)C(=O)C3N2n2cnnc2)c2ccccc12 (stereo not given) | 0.0609 | 0.936 | 0.0591 | 0.405 | -1.34 | -0.722 | 0.895 (inactive) | -0.992 | -0.129 | -0.96 (inactive) |
| C=CCOC(=O)[C@H]1[C@@H]2C(=O)O[C@@H](c3ccccc3)[C@@H](c3ccccc3)N2[C@@H](c2ccc(OCCOC(=O)[C@H]3C[C@H]4C(=O)N[C@@H](Cc5ccccc5)C(=O)N4[C@H]3c3cccc(OCCO)c3)cc2)[C@]12C(=O)Nc1ccc(I)cc12 | -0.894 | -0.532 | 0.933 | -0.234 | -0.766 | -1.54 | -0.346 (inactive) | -0.713 | -1.41 | -0.461 (inactive) |
| C=C(CCCC)C(=O)CC[C@@H](OC(=O)c1cccnc1)c1ccccc1OCCO | -0.528 | 0.101 | -0.14 | -3.21 | -2.92 | 0.0547 | 0.361 (inactive) | -0.754 | -1.33 | 0.335 (inactive) |
| C=C(C(=O)CC[C@H](OC(=O)c1cccnc1)c1ccc(CO)o1)C(C)C | -0.242 | -0.449 | -0.676 | -0.66 | 0.202 | -2 | -1.78 (inactive) | 0.322 | -0.458 | -0.361 (inactive) |
| CCCC[C@@H]1C[C@H]1[C@@H](NC(=O)c1ccccc1)c1ccc(Cl)cc1 | -1.35 | -0.847 | -1.17 | -1.23 | -1.45 | 0.229 | -1.6 (inactive) | -0.852 | -1.19 | 2.09 (inactive) |
| CCOC(=O)[C@H]1C/C=C/C[C@H](C(=O)OCC)C(=O)O[C@H]2[C@@H](OC)O[C@H](CO)[C@@H](OC(=O)CCc3ccccc3)[C@@H]2OC1=O | 0.837 | 0.342 | 0.957 | 0.269 | 0.331 | 0.957 | 0.352 (inactive) | 0.655 | -0.533 | -0.553 (inactive) |
| COCCOC(=O)N1C(=O)[C@@]2(c3ccccc31)[C@H](c1ccc(OCCO)cc1)N1[C@H](c3ccccc3)[C@H](c3ccccc3)OC(=O)[C@H]1[C@@H]2C(=O)Nc1nc2ccccc2s1 | -1.38 | 0.73 | -1.18 | -1.15 | -1.57 | -3.4 | 0.576 (inactive) | -1.09 | -1.36 | 0.294 (inactive) |
| CC(C)CNC(=O)[C@@H]1c2ccccc2C(=O)N(Cc2cc(F)cc(C(F)(F)F)c2)[C@H]1c1ccc(CO)cc1 | 2.21 | -0.979 | 1.37 | -0.215 | 0.857 | 2.31 | 0.299 (inactive) | -0.137 | 0.205 | 0.317 (inactive) |
| COc1ccc([Si](C)(C)[C@H]2[C@H](CCn3cc([C@H](O)c4ccccc4)nn3)O[C@@]3(C(=O)N(Cc4ccc(N5CCOC5=O)cc4)c4ccccc43)[C@@H]2C)cc1 | 1.33 | 0.805 | 1.15 | -1.45 | 0.142 | 0.858 | 0.174 (inactive) | 0.157 | 0.113 | -0.265 (inactive) |
| C[C@]1(C(=O)NCCN2CCOCC2)c2ccccc2C(=O)N(Cc2ccc(OC(F)(F)F)cc2)[C@H]1c1ccc(CO)cc1 | 0.742 | -0.352 | 0.342 | -0.285 | 0.0667 | 3.08 | -0.446 (inactive) | -0.275 | -0.609 | 0.354 (inactive) |
